Reference: PubChem BioAssay AID1159580 (chemical genetic matrix, 2015)
In all, about 5,500 compounds went through this assay and about 2,000 (36%) were called active. Roughly 18% stayed inconclusive and do not appear here. No stated cut-off is given here; in the data, active means normalized growth mostly below about 0.91 (no sharp cut-off); inconclusive means no clear call, values can overlap the other calls; inactive means mostly above about 0.92. Some of the results follow.

Experiment: chemical genetic growth profiling, strain panel (AID 1159580);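 further: tested at 20 µM; growth read once vehicle control cultures reached saturation at 30 °C; 1 = growth at the plate median or of vehicle wells; lower values mean less growth of the strain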
Conditions: S. cerevisiae deletion strains, growth OD
[1] = locus YAR019C, strain CDC15, active compounds read low
[2] = locus YBL105C, strain PKC1, active compounds read low
[3] = locus YBR135W, strain CKS1, active compounds read low
[4] = locus YBR136W, strain MEC1, active compounds read low
[5] = locus YBR160W, strain CDC28, active compounds read low
[6] = locus YDL017W, strain CDC7, active compounds read low
[7] = locus YDL028C, strain MPS1, active compounds read low
[8] = locus YDL101C, strain DUN1, active compounds read low
[9] = locus YDL108W, strain KIN28, active compounds read low
[10] = locus YDL132W, strain cdc53, active compounds read low
[11] = locus YDL214C, strain PRR2, active compounds read low
[12] = locus YDR052C, strain DBF4, active compounds read low
[13] = locus YDR054C, strain cdc34, active compounds read low
[14] = locus YDR226W, strain ADK1, active compounds read low
[15] = locus YDR477W, strain SNF1, active compounds read low
[16] = locus YER123W, strain YCK3, active compounds read low
[17] = locus YER133W, strain GLC7, active compounds read low
[18] = locus YFL009W, strain cdc4, active compounds read low
[19] = locus YFL029C, strain CAK1, active compounds read low
[20] = locus YFR003C, strain YPI1, active compounds read low
[21] = locus YFR019W, strain FAB1, active compounds read low
[22] = locus YFR028C, strain CDC14, active compounds read low
[23] = locus YGR040W, strain KSS1, active compounds read low
[24] = locus YGR052W, strain FMP48, active compounds read low
[25] = locus YGR092W, strain DBF2, active compounds read low
[26] = locus YHR030C, strain SLT2, active compounds read low
[27] = locus YHR079C, strain IRE1, active compounds read low
[28] = locus YHR082C, strain KSP1, active compounds read low
[29] = locus YHR205W, strain SCH9, active compounds read low
[30] = locus YIL147C, strain SLN1, active compounds read low
[31] = locus YJL095W, strain BCK1, active compounds read low
[32] = locus YJL128C, strain PBS2, active compounds read low
[33] = locus YJL157C, strain FAR1, active compounds read low
[34] = locus YJR016C, strain ILV3, active compounds read low
[35] = locus YJR066W, strain TOR1 (second series), active compounds read low
[36] = locus YJR066W, strain TOR1, active compounds read low
[37] = locus YKL048C, strain ELM1, active compounds read low
[38] = locus YKL067W, strain YNK1, active compounds read low
[39] = locus YKL101W, strain HSL1, active compounds read low
[40] = locus YKL193C, strain SDS22, active compounds read low
[41] = locus YKL203C, strain TOR2, active compounds read low
[42] = locus YLR113W, strain HOG1, active compounds read low
[43] = locus YLR133W, strain CKI1, active compounds read low
[44] = locus YLR403W, strain SFP1, active compounds read low
[45] = locus YML070W, strain DAK1, active compounds read low
[46] = locus YMR001C, strain CDC5, active compounds read low
[47] = locus YMR205C, strain PFK2 (second series), active compounds read low
[48] = locus YMR277W, strain FCP1, active compounds read low
[49] = locus YNL006W, strain LST8, active compounds read low
[50] = locus YNL020C, strain ARK1, active compounds read low
[51] = locus YNL161W, strain CBK1, active compounds read low
[52] = locus YNL183C, strain NPR1, active compounds read low
[53] = locus YNL207W, strain RIO2, active compounds read low
[54] = locus YNL222W, strain SSU72, active compounds read low
[55] = locus YNL307C, strain MCK1 (second series), active compounds read low
[56] = locus YOL078W, strain AVO1, active compounds read low
[57] = locus YOL136C, strain PFK27, active compounds read low
[58] = locus YOR061W, strain CKA2, active compounds read low
[59] = locus YOR119C, strain RIO1, active compounds read low
[60] = locus YOR231W, strain MKK1, active compounds read low
[61] = locus YOR329C, strain SCD5, active compounds read low
[62] = locus YPL031C, strain PHO85, active compounds read low
[63] = locus YPL153C, strain RAD53, active compounds read low
[64] = locus YPL204W, strain HRR25, active compounds read low
[65] = locus YPL209C, strain IPL1, active compounds read low
[66] = locus YPL256C, strain CLN2, active compounds read low
[67] = locus YPR025C, strain CCL1, active compounds read low
[68] = locus YPR106W, strain ISR1, active compounds read low
[69] = locus YPR111W, strain DBF20, active compounds read low
[70] = strain NNK1, active compounds read low
[71] = strain TSCII, active compounds read low

Measured: normalized growth

Cc1nc(C(F)(F)F)c(C(=O)O/N=C(/N)c2ccc(Cl)cc2)s1
active: [42] 0.79 | [66] 0.795
inactive: [1] 0.98 | [2] 0.975 | [3] 0.98 | [4] 0.968 | [5] 0.983 | [6] 0.988 | [7] 0.974 | [8] 0.994 | [9] 0.98 | [10] 0.997 | [11] 0.967 | [12] 0.988 | [13] 1 | [14] 0.991 | [15] 0.942 | [16] 0.92 | [17] 0.942 | [18] 0.974 | [19] 0.983 | [20] 0.982 | [21] 0.938 | [22] 0.98 | [23] 0.941 | [24] 0.952 | [25] 0.933 | [26] 0.999 | [27] 0.83 | [28] 1.14 | [29] 0.921 | [30] 0.978 | [31] 0.818 | [32] 0.978 | [33] 0.952 | [34] 0.984 | [35] 0.926 | [36] 1.06 | [37] 1 | [38] 0.974 | [39] 0.983 | [40] 0.954 | [41] 1.03 | [43] 0.948 | [44] 0.905 | [45] 0.939 | [46] 0.973 | [47] 0.941 | [48] 0.974 | [49] 0.985 | [50] 0.945 | [51] 0.984 | [52] 0.876 | [53] 0.972 | [54] 0.977 | [55] 0.963 | [56] 0.97 | [57] 0.946 | [58] 0.948 | [59] 0.983 | [60] 0.831 | [61] 0.974 | [62] 0.947 | [63] 0.937 | [64] 0.921 | [65] 0.982 | [67] 0.993 | [68] 0.987 | [69] 0.976 | [70] 0.995 | [71] 0.974

CCC1CCC(C)N(C(=S)Nc2ccc(Br)cc2C)C1 (configuration not stated)
inactive: [1] 0.965 | [2] 0.976 | [3] 0.955 | [4] 0.971 | [5] 0.953 | [6] 0.966 | [7] 0.961 | [8] 0.958 | [9] 0.96 | [10] 0.956 | [11] 0.987 | [12] 0.969 | [13] 0.953 | [14] 0.963 | [15] 0.955 | [16] 0.936 | [17] 0.961 | [18] 0.956 | [19] 0.963 | [20] 0.978 | [21] 0.995 | [22] 0.967 | [23] 0.963 | [24] 1.11 | [25] 0.964 | [27] 0.979 | [28] 1.05 | [29] 0.993 | [30] 0.968 | [31] 0.913 | [32] 0.927 | [33] 0.986 | [34] 0.964 | [35] 1.01 | [36] 0.987 | [37] 0.956 | [38] 1 | [39] 0.95 | [40] 0.951 | [41] 1.05 | [42] 0.924 | [43] 0.98 | [44] 0.992 | [45] 0.958 | [46] 0.961 | [47] 0.973 | [48] 0.962 | [49] 0.966 | [50] 0.974 | [51] 0.948 | [52] 0.967 | [53] 0.957 | [54] 0.963 | [55] 0.948 | [56] 0.959 | [57] 0.964 | [58] 0.948 | [59] 1.08 | [60] 0.957 | [61] 0.968 | [62] 0.968 | [63] 0.955 | [64] 0.969 | [65] 0.967 | [66] 0.906 | [67] 0.959 | [68] 0.978 | [69] 0.979 | [70] 0.962 | [71] 0.95
active: [26] 0.84
